The supplement of paper PMC7411640
Where a name gives a salt, the structure may show the parent alone.

Each compound was assayed on MDA-MB-468 (assay: phospho-S6 immunofluorescence (DAPI-normalised), per-plate z-score; higher = higher phospho-S6 signal (less pathway suppression)). Details: co-treatment: lapatinib 1 uM; 24 h.
Procedure: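 GPCR-targeted compound library (MedChemExpress HY-L006) tested on MDA-MB-468 PTEN-null TNBC cells in 384-well plates at 0.1, 1 or 10 uM, combined with vehicle, GDC0941 450 nM or lapatinib 1 uM, for 24 h. Phospho-S6 (S240/244) immunofluorescence normalised to DAPI and expressed as a per-plate z-score; values are the mean of biological triplicates.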

SMILES | phospho-S6 immunofluorescence (z-score)
CNS(=O)(=O)CCc1ccc2[nH]cc(C3CCN(C)CC3)c2c1 [Naratriptan (hydrochloride)] (compound 10 µM) | 0.4
CC(C)C(=O)OCC(=O)[C@@]12O[C@H](C3CCCCC3)O[C@@H]1C[C@H]1[C@@H]3CCC4=CC(=O)C=C[C@]4(C)[C@H]3[C@@H](O)C[C@@]12C [Ciclesonide] (compound 10 µM) | 0
O=C1Cc2cc(CCN3CCN(c4nsc5ccccc45)CC3)c(Cl)cc2N1 [Ziprasidone (hydrochloride monohydrate)] (compound 10 µM) | -9.79
COc1cc(N)cn[n+]1-c1ccccc1 [Amezinium (methylsulfate)] (compound 10 µM) | 1.19
COc1cc2c(cc1OC)CC(=O)N(CCCN(C)C[C@H]1Cc3cc(OC)c(OC)cc31)CC2 [Ivabradine (hydrochloride)] (compound 10 µM) | -0.13
COc1ccccc1Oc1c(NS(=O)(=O)c2ccc(C)cn2)nc(-c2ccncc2)nc1OC [Avosentan] (compound 10 µM) | -0.67
C[C@@H](NCCCc1cccc(C(F)(F)F)c1)c1cccc2ccccc12 [Cinacalcet] (compound 10 µM) | -7.68
C[C@H](CCC(=O)O)[C@H]1CC[C@H]2[C@@H]3CC[C@@H]4C[C@H](O)CC[C@]4(C)[C@H]3C[C@H](O)[C@]12C [Deoxycholic acid] (compound 10 µM) | 0.6
CC(C)NC[C@H](O)COc1ccc(CCOCC2CC2)cc1 [Levobetaxolol (hydrochloride)] (compound 10 µM) | -0.2
CN(C)CCCN1c2ccccc2CCc2ccc(Cl)cc21 [Clomipramine (hydrochloride)] (compound 10 µM) | -3.26
CN(C)CCN(Cc1ccccc1)c1ccccn1 [Tripelennamine (hydrochloride)] (compound 10 µM) | -0.31
N[C@@H](Cc1ccc(O)c(O)c1)C(=O)O (compound 10 µM) | -0.12
COc1ccc(/C=C/C(=O)Nc2ccccc2C(=O)O)cc1OC [Tranilast (trans-)] (compound 10 µM) | -0.26
CN1[C@@H]2CC[C@H]1C[C@@H](OC(c1ccccc1)c1ccccc1)C2 [Benztropine (mesylate)] (compound 10 µM) | -1.69
Clc1ccc(CCCOCCCN2CCCCC2)cc1 [Pitolisant (hydrochloride)] (compound 10 µM) | -0.69
COc1ccc2cc(OCC3(C(=O)O)CN(C(=O)c4ccc(F)cc4)C3)ccc2c1 (compound 10 µM) | 0.61
CN(C)CC[C@@H](c1ccc(Cl)cc1)c1ccccn1 [Dexchlorpheniramine (maleate)] (compound 10 µM) | -0.08
N#Cc1cc(NC(=O)C(=O)O)c(Cl)c(NC(=O)C(=O)O)c1 [Lodoxamide] (compound 10 µM) | 0.6
CN(C)CCCN1c2ccccc2Sc2ccc(C(F)(F)F)cc21 [Triflupromazine (hydrochloride)] (compound 10 µM) | -2.74

SMILES | phospho-S6 immunofluorescence (z-score)
Cc1nc(C#Cc2cccnc2)cs1 [MTEP (hydrochloride)] (compound 10 µM) | -0.65
COc1ccc(/C=C/C(=O)Nc2ccccc2C(=O)O)cc1OC [Tranilast] (compound 10 µM) | -0.19
O=c1ccc2ccc(OCCCCN3CCN(c4cccc5sccc45)CC3)cc2[nH]1 [Brexpiprazole] (compound 10 µM) | -6.92
O=c1cc(C(Cl)(Cl)Cl)oc2ccc(Cl)cc12 (compound 10 µM) | -0.11
NC(=O)CC[C@H](N)C(=O)O [L-Glutamine] (compound 10 µM) | -0.64
CCN(CC)CC#CCOC(=O)C(O)(c1ccccc1)C1CCCCC1 (configuration not stated) [Oxybutynin (chloride)] (compound 10 µM) | 0.51
Cc1ccc(C(=O)Nc2ccc(S(=O)(=O)O)c3cc(S(=O)(=O)O)cc(S(=O)(=O)O)c23)cc1NC(=O)c1cccc(NC(=O)Nc2cccc(C(=O)Nc3cc(C(=O)Nc4ccc(S(=O)(=O)O)c5cc(S(=O)(=O)O)cc(S(=O)(=O)O)c45)ccc3C)c2)c1 [Suramin (sodium salt)] (compound 10 µM) | 1.39
Brc1c(NC2=NCCN2)ccc2nccnc12 [UK 14,304 (tartrate)] (compound 10 µM) | 1.2
Cc1ccc(F)cc1C(=O)Nc1ccc(C(=O)N2Cc3cccn3Cc3ccccc32)c(Cl)c1 [Lixivaptan] (compound 10 µM) | -0.79
CN1C2CCCC1CC(NC(=O)c1nn(C)c3ccccc13)C2 (configuration not stated) [Granisetron (Hydrochloride)] (compound 10 µM) | 0.62
CC1(C)O[C@@H]2C[C@H]3[C@@H]4CCC5=CC(=O)C=C[C@]5(C)[C@@]4(F)[C@@H](O)C[C@]3(C)[C@]2(C(=O)CO)O1 [Triamcinolone (acetonide)] (compound 10 µM) | 1.39
CCNC(=O)[C@@H]1CCCN1C(=O)[C@H](CCCNC(=N)N)NC(=O)[C@H](CC(C)C)NC(=O)[C@@H](CC(C)C)NC(=O)[C@H](Cc1ccc(O)cc1)NC(=O)[C@H](CO)NC(=O)[C@H](Cc1c[nH]c2ccccc12)NC(=O)[C@H](Cc1c[nH]cn1)NC(=O)[C@@H]1CCC(=O)N1 [Leuprolide (Acetate)] (compound 10 µM) | -0.17
CCOC(=O)O[C@]1(C(=O)OCCl)CC[C@H]2[C@@H]3CCC4=CC(=O)C=C[C@]4(C)[C@H]3[C@@H](O)C[C@@]21C [Loteprednol Etabonate] (compound 10 µM) | 0.31
CC1OC2(CS1)CN1CCC2CC1 (configuration not stated) [Cevimeline (hydrochloride hemihydrate)] (compound 10 µM) | -0.04
CCn1c(=O)c2c(nc(/C=C/c3ccc(OC)c(OC)c3)n2C)n(CC)c1=O [Istradefylline] (compound 10 µM) | 0.09
Clc1ccc2c(c1)CCc1cccnc1C2=C1CCNCC1 [Desloratadine] (compound 10 µM) | -1.96
Cc1ccc(Sc2ccccc2N2CCNCC2)c(C)c1 [Vortioxetine (hydrobromide)] (compound 10 µM) | -11.4
CC(COc1ccccc1)N(CCCl)Cc1ccccc1 (configuration not stated) [Phenoxybenzamine (hydrochloride)] (compound 10 µM) | -0.04
